Potency data for 39 compounds are collected here from PubChem BioAssay AID651599 (National Center for Advancing Translational Sciences (NCATS), 2012).

Results filed as inconclusive are left out. Where a call stands in place of a potency, no number is given. Activity calls are given as the source filed them. Calls come from the whole dose curve; as a rule, active = well fitted inhibition curve with a large enough effect; inconclusive = small, poorly fitted or top-dose-only effect; inactive = no such curve, though single readings can be large or run the other way.
Potency is the fitted concentration of half-maximal effect.

Chain of Tumor susceptibility gene 101 protein (Homo sapiens) (Q99816 whole entry, looked up, the tested form may be a part): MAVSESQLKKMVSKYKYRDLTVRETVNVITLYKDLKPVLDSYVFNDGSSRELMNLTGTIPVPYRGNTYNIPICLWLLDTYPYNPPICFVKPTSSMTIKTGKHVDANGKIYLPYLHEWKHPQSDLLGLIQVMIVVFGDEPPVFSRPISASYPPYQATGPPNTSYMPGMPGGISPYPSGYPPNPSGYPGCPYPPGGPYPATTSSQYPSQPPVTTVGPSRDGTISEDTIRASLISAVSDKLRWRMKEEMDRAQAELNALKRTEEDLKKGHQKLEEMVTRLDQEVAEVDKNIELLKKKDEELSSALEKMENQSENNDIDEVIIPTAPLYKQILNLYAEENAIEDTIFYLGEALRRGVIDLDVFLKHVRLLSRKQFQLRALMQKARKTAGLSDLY

The target in the assay is Tumor susceptibility gene 101 protein (Homo sapiens) (UniProt Q99816). In words: qHTS Assay for Iinhibitors of HIV-1 Budding by Blocking the Interaction of PTAP/TSG101: Hit Validation in TR assay. Conditions: Tsg101 binding domain + Texas Red-labeled PTAP peptide, fluorescence polarization, 20 min; series mostly up to 57.5 µM. The procedure, abridged:
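Fluorescence polarization: Tsg101 binding domain (10 uM final) with Texas Red-labelled PTAP peptide (50 nM final) in HEPES pH 7.5, 0.15 M NaCl, Tween 20, EDTA, TCEP; 20 min binding at room temperature after compound addition.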
On the technique in general: In qHTS, concentration-response curves come from the screen itself.
As for `Cc1ccccc1C1CC(=O)Oc2cc(O)ccc21` (centres undefined), the Potency result is “inactive”.

With `Cc1cc2c(cc1C)NC(c1c(C)n(C)n(-c3ccccc3)c1=O)C1=C(CC(C)(C)CC1=O)N2` (centres undefined), the Potency result is “inactive”.

As to `CN1C(=O)NC(c2ccccc2[N+](=O)[O-])C2=C1CCCC2=O` (centres undefined), the Potency result is “inactive”.

For the compound `Oc1ccc2ccccc2c1N=Nc1nccs1`, the Potency entry was “inactive”.

Regarding `c1ccc2c(c1)CCCN2Cc1nnnn1CC1CCCO1` (centres undefined), the Potency is 18.3 µM (active).

Turning to `CCCn1nc(-c2ccccc2)c2nc3ccccc3nc21`, the Potency result is “inactive”.

In the case of `Cc1cccc(N2C(=O)c3cccc4c(N(C)CCO)ccc(c34)C2=O)c1`, the Potency entry is “inactive”.

`CC1CCCN(c2nc3ccccc3nc2C(C#N)S(=O)(=O)c2ccccc2)C1` (centres undefined): the Potency result is “inactive”.

Take `NS(=O)(=O)c1ccc(N=Nc2c[nH]c(=O)c(O)c2)cc1`: the Potency entry is “inactive”.

For the compound `COc1ccc(CNC(=O)C(C#N)c2nc3ccccc3nc2N2CCCC2)cc1` (centres undefined), the Potency entry was “inactive”.

`CCCCN(C)C1=CC2=CC(=C(C#N)C#N)CCC2CC1` (centres undefined): the Potency result was “inactive”.

Consider `S=C(Nc1ccc(N2CCOCC2)cc1)Nc1ccc2nc(-c3ccco3)c(-c3ccco3)nc2c1`, for which the Potency result was “inactive”.

For `CC1CC(C)CN(C(=O)c2ccc3c(c2NCCO)C(=O)c2ccccc2C3=O)C1` (centres undefined), the Potency result was “inactive”.

Take `CCCCCCN1C=CC=C/C1=C/C=C(C#N)C#N`: the Potency result was “inactive”.

Regarding `O=Cc1ccc2noc(-c3ccc(F)cc3)c2c1`, the Potency entry was “inactive”.

With `OC(CN1CCN(c2ccccn2)CC1)Cn1c2ccccc2c2ccccc21` (centres undefined), the Potency entry was “inactive”.

`CC1=CC(=C(C#N)c2nc3ccccc3s2)C=C(C)N1c1ccc(F)cc1F`: the Potency entry was “inactive”.

For the compound `CCC1(c2ccccc2)NC(=O)N(CC(=O)Nc2ccc(OC)nc2)C1=O` (centres undefined), the Potency result is “inactive”.

Take `Cc1cc(-c2cccs2)c2c(N)c(C(=O)c3ccc4c(c3)OCO4)sc2n1`: the Potency entry is “inactive”.

In the case of `Cc1ccc(OC(=O)c2ccc3nc(C)sc3c2)cc1`, the Potency entry is “inactive”.

Take `CCN(CC)C(=O)[C@H]1CC(CC(=O)NCc2cccc(C(F)(F)F)c2)C(=O)N2CCc3c([nH]c4ccc(OC)cc34)[C@]12C` (some centres undefined): the Potency entry is “inactive”.

Consider `COc1ccc(OC)c(/C=C(\C#N)c2nc3ccccc3c(=O)[nH]2)c1`, for which the Potency entry is “inactive”.

For `O=C(NCc1cccc(F)c1)c1cccc2c1C(=O)c1ccc(N3CCCC3)cc1S2(=O)=O`, the Potency entry is “inactive”.

For the compound `CC1=CC(=C(C#N)c2nc3ccccc3s2)C=C(C)N1CC1CCCO1` (centres undefined), the Potency result was “inactive”.

As to `COc1ccc2c(C#N)c3ccccn3c2c1`, the Potency result is “inactive”.

As for `Brc1ccc(C2=CC(c3cccs3)n3ncnc3N2)cc1` (centres undefined), the Potency result was “inactive”.

Turning to `CCCN(CCC)S(=O)(=O)c1ccc(C(=O)OCCN2C(=O)c3cccc4c(N5CCOCC5)ccc(c34)C2=O)cc1`, the Potency entry is “inactive”.

As to `CCCCn1c(=O)[nH]c2nc3cc(N)ccc3nc2c1=O`, the Potency was 11.6 µM (active).

Take `Cc1cc(=O)c2c([nH]1)c(C)cc1[nH]c(C)c(C)c12`: the Potency entry is “inactive”.

Consider `CCCN1CCN(S(=O)(=O)c2cn(C)nc2C)CC1`, for which the Potency entry was “inactive”.

Regarding `O=C1/C(=C\c2ccc(-c3ccccc3Cl)o2)SC(=S)N1CC1CCCO1` (centres undefined), the Potency result is “inactive”.

On to `CCNc1cccc2c1C(=O)N(C)C2=O`, for which the Potency entry is “inactive”.

For `O=C(NCc1cccc(F)c1)c1cccc2c1C(=O)c1ccc(N3CCC(Cc4ccccc4)CC3)cc1S2(=O)=O`, the Potency result was “inactive”.

Take `Cn1c(/C(C#N)=C/c2ccc(-c3ccc(S(N)(=O)=O)cc3)o2)nc2ccccc21`: the Potency entry is “inactive”.

On to `CSc1c(C#N)c(N)nc2sc(C(=O)c3ccc(Cl)c(Cl)c3)c(N)c12`, for which the Potency result was “inactive”.

For the compound `O=C1/C(=N\S(=O)(=O)c2cccs2)C([n+]2ccccc2)=C([O-])c2ccccc21`, the Potency entry was “inactive”.

Regarding `O=C(O)CCNc1ccc(NCCC(=O)O)c2c1C(=O)c1ccccc1C2=O`, the Potency entry was “inactive”.

With `COc1cccc(C(=O)c2sc3nc(-c4ccccc4)cc(C(F)(F)F)c3c2N)c1`, the Potency entry was “inactive”.

As to `Nc1ccc(-c2c3ccc(=O)cc-3oc3cc(O)ccc23)c(C(=O)O)c1`, the Potency result was “inactive”.
